Test results: PubChem BioAssay (NCI)
Compounds without any hit were thinned out: in the full panel of roughly 79,000, 15% have a hit. Active and inactive are the calls of the source. Cut-off read from the data, not from the text of the source: active = growth inhibition above about 70%; inactive = the rest.

Legend:
[1] = NCI Yeast Anticancer Drug Screen. Data for the rad52 strain (AID 147);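 note: 0% = growth of vehicle-treated control cultures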; conditions: S. cerevisiae rad52 mutant growth inhibition, stronger effect = higher value
Procedure, shortened: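 Vehicle-treated cultures served as the reference for growth inhibition of compound-exposed yeast bearing a DNA repair mutation.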

[2] = NCI Yeast Anticancer Drug Screen. Data for the wt1 strain (AID 149);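 note: 0% = growth of vehicle-treated wt1 cultures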; conditions: S. cerevisiae wt1 strain (SPY 50644) growth inhibition, stronger effect = higher value
Procedure, shortened: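 Measured: growth of wt1 yeast under compound versus vehicle treatment, reported as inhibition.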

[3] = NCI Yeast Anticancer Drug Screen. Data for the rad50EPP+ strain (AID 151);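 note: 0% = growth of vehicle-treated control cultures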; conditions: S. cerevisiae rad50 mutant strain, stronger effect = higher value
Procedure, shortened: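 In this screen, rad50EPP+ yeast were exposed to compounds. Growth inhibition was scored against vehicle-treated controls.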

[4] = NCI Yeast Anticancer Drug Screen. Data for the mgt1 strain (AID 153); conditions: S. cerevisiae mgt1 mutant growth inhibition, stronger effect = higher value
Procedure, shortened: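 mgt1 strain exposed; growth vs vehicle control recorded as inhibition.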

[5] = NCI Yeast Anticancer Drug Screen. Data for the rad50 strain (AID 155);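 note: 0% = growth of vehicle-only cultures of the same strain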; conditions: S. cerevisiae rad50 strain growth inhibition, stronger effect = higher value
Procedure, shortened: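 Growth of the mutant yeast was measured after compound exposure and referenced to vehicle-treated cultures.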

[6] = NCI Yeast Anticancer Drug Screen. Data for the mec2-1 strain (AID 157); conditions: S. cerevisiae mec2-1 strain, stronger effect = higher value
Procedure, shortened: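 Vehicle-treated cultures served as reference for growth inhibition of compound-exposed mec2-1 yeast.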

[7] = NCI Yeast Anticancer Drug Screen. Data for the rad14 strain (AID 159);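 note: 0% = growth of vehicle-treated control cultures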; conditions: S. cerevisiae rad14 strain growth inhibition, stronger effect = higher value
Procedure, shortened: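 Here, inhibition of yeast growth was measured after compound exposure, using a strain with a genetic defect in DNA damage repair and vehicle-treated cultures as the reference.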

[8] = NCI Yeast Anticancer Drug Screen. Data for the sgs1 mgt1 strain (AID 161);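 note: 0% = growth of cultures given vehicle only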; conditions: S. cerevisiae sgs1 mgt1 strain, stronger effect = higher value
Procedure, shortened: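 Read-out: growth inhibition vs vehicle controls. Cells: mutant yeast strain deficient in DNA damage repair.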

[9] = NCI Yeast Anticancer Drug Screen. Data for the cln2 rad14 strain (AID 165);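 note: 0% = growth equal to vehicle treated cultures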; conditions: S. cerevisiae cln2 rad14 strain, stronger effect = higher value
Procedure, shortened: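 Each compound was tested on cln2 rad14 yeast. Inhibition of growth was calculated against vehicle-exposed controls.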

[10] = NCI Yeast Anticancer Drug Screen. Data for the bub3 strain (AID 167); conditions: S. cerevisiae bub3 mutant strain, stronger effect = higher value
Procedure, shortened: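 Whole-cell yeast assay. The mutant strain was incubated with compounds, and growth inhibition was determined by comparison with vehicle-treated cells.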

[11] = NCI Yeast Anticancer Drug Screen. Data for the wt2 strain (AID 169);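 note: 0% = growth of vehicle-treated yeast cultures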; conditions: S. cerevisiae wt2 strain growth inhibition, stronger effect = higher value
Procedure, shortened: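 Inhibition of yeast growth was determined after compound treatment, normalised to controls receiving only vehicle.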

[12] = NCI Yeast Anticancer Drug Screen. Data for the mlh1 strain (AID 171);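 note: 0% = growth of vehicle-treated control cultures of the same strain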; conditions: S. cerevisiae mlh1 strain growth inhibition, stronger effect = higher value
Procedure, shortened: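 Vehicle-normalised growth inhibition of a repair- or checkpoint-altered yeast strain following compound treatment.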

[13] = NCI Yeast Anticancer Drug Screen. Data for the sgs1 strain (AID 173);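 note: 0% = growth of vehicle-only control cultures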; conditions: S. cerevisiae sgs1 mutant, stronger effect = higher value
Procedure, shortened: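 Screen format: yeast with repair or checkpoint alterations, compound exposure, growth read relative to vehicle.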

[14] = NCI Yeast Anticancer Drug Screen. Data for the mlh1 rad18 strain (AID 175); conditions: S. cerevisiae mlh1 rad18 strain growth inhibition, stronger effect = higher value
Procedure, shortened: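 Vehicle-treated cultures served as the reference for growth inhibition in a yeast strain carrying DNA damage repair alterations exposed to each compound.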

[15] = NCI Yeast Anticancer Drug Screen. Data for the rad18 strain (AID 177); conditions: S. cerevisiae rad18 mutant growth inhibition, stronger effect = higher value
Procedure, shortened: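 Test articles were incubated with altered yeast defective in DNA damage repair. Results are given as inhibition of growth versus vehicle.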

[16] = at 5.0 µM (retest, dose inferred, filed as 0.5)
[17] = at 50.0 µM (retest, dose inferred, filed as 5.0)

Measured: growth inhibition

CC1=C(C(=O)NCc2ccccc2)C(c2ccccc2)C(C(=O)NCc2ccccc2)=C(C)N1
active: [1]; at 100.0 µM 85% | [2]; at 100.0 µM 89% | [4]; at 100.0 µM 97% | [5]; [17] 75% | [5]; at 50.0 µM 75.5% | [5]; at 100.0 µM 91% | [6]; [17] 81% | [6]; at 50.0 µM 93.3% | [6]; at 100.0 µM 94% | [7]; at 100.0 µM 92% | [8]; [17] 82% | [8]; at 50.0 µM 70.7% | [10]; [17] 84% | [10]; at 50.0 µM 87.8% | [10]; at 100.0 µM 94% | [11]; at 100.0 µM 91% | [12]; at 100.0 µM 96% | [13]; at 100.0 µM 93% | [14]; [17] 82% | [14]; at 50.0 µM 93.1% | [15]; at 100.0 µM 96%
inactive: [1]; at 1.2 µM -3% | [1]; at 3.7 µM -4% | [1]; at 11.0 µM -4% | [1]; at 33.0 µM -20% | [2]; at 1.2 µM 0% | [2]; at 3.7 µM -1% | [2]; at 11.0 µM -4% | [2]; at 33.0 µM 4% | [3]; at 1.2 µM -3% | [3]; at 3.7 µM -1% | [3]; at 11.0 µM 3% | [3]; at 33.0 µM 3% | [3]; at 100.0 µM 0% | [4]; at 1.2 µM -2% | [4]; at 3.7 µM -2% | [4]; at 11.0 µM -3% | [4]; at 33.0 µM 6% | [5]; at 1.2 µM -14% | [5]; at 3.7 µM 21% | [5]; [16] 2% | [5]; at 11.0 µM 22% | [5]; at 33.0 µM 36% | [6]; at 1.2 µM -1% | [6]; at 3.7 µM -4% | [6]; [16] 11% | [6]; at 11.0 µM -3% | [6]; at 33.0 µM 18% | [7]; at 1.2 µM 1% | [7]; at 3.7 µM 4% | [7]; at 11.0 µM 6% | [7]; at 33.0 µM 16% | [8]; [16] -1% | [9]; [16] -7% | [9]; [17] 51% | [9]; at 50.0 µM 11.4% | [10]; at 1.2 µM -1% | [10]; at 3.7 µM 1% | [10]; [16] 6% | [10]; at 11.0 µM 0% | [10]; at 33.0 µM 45% | [11]; at 1.2 µM -1% | [11]; at 3.7 µM 7% | [11]; at 11.0 µM -3% | [11]; at 33.0 µM 10% | [12]; at 1.2 µM -4% | [12]; at 3.7 µM -3% | [12]; at 11.0 µM -3% | [12]; at 33.0 µM 8% | [13]; at 1.2 µM -1% | [13]; at 3.7 µM -2% | [13]; at 11.0 µM 5% | [13]; at 33.0 µM 40% | [14]; [16] 4% | [15]; at 1.2 µM 2% | [15]; at 3.7 µM 3% | [15]; at 11.0 µM 7% | [15]; at 33.0 µM 60%

CC(C)OC(=O)c1ccc(CCc2cc(O)c(Br)cc2O)cc1
active: [1]; at 100.0 µM 79% | [2]; at 100.0 µM 98% | [3]; at 3.7 µM 80% | [3]; at 11.0 µM 94% | [3]; at 33.0 µM 97% | [3]; at 100.0 µM 94% | [4]; at 3.7 µM 70% | [4]; at 11.0 µM 71% | [4]; at 33.0 µM 72% | [4]; at 100.0 µM 94% | [5]; at 33.0 µM 98% | [5]; [17] 99% | [5]; at 50.0 µM 86.2% | [5]; at 100.0 µM 97% | [6]; [17] 99% | [6]; at 50.0 µM 91.2% | [6]; at 100.0 µM 87% | [7]; at 11.0 µM 75% | [7]; at 33.0 µM 96% | [7]; at 100.0 µM 92% | [8]; [17] 98% | [8]; at 50.0 µM 88.5% | [9]; [17] 96% | [9]; at 50.0 µM 91.8% | [10]; at 33.0 µM 98% | [10]; [17] 91% | [10]; at 50.0 µM 88.9% | [10]; at 100.0 µM 92% | [11]; at 11.0 µM 95% | [11]; at 33.0 µM 98% | [11]; at 100.0 µM 95% | [13]; at 100.0 µM 95% | [14]; [17] 99% | [14]; at 50.0 µM 85.2% | [15]; at 33.0 µM 96% | [15]; at 100.0 µM 93%
inactive: [1]; at 1.2 µM 37% | [1]; at 3.7 µM 50% | [1]; at 11.0 µM 56% | [1]; at 33.0 µM 53% | [2]; at 1.2 µM 26% | [2]; at 3.7 µM 33% | [2]; at 11.0 µM 45% | [2]; at 33.0 µM 27% | [3]; at 1.2 µM 66% | [4]; at 1.2 µM 55% | [5]; at 1.2 µM 34% | [5]; at 3.7 µM 49% | [5]; [16] 27% | [5]; at 11.0 µM 66% | [6]; at 1.2 µM 6% | [6]; at 3.7 µM 20% | [6]; [16] 42% | [6]; at 11.0 µM 30% | [6]; at 33.0 µM 32% | [7]; at 1.2 µM 43% | [7]; at 3.7 µM 53% | [8]; [16] 31% | [9]; [16] 1% | [10]; at 1.2 µM 22% | [10]; at 3.7 µM 22% | [10]; [16] 4% | [10]; at 11.0 µM 52% | [11]; at 1.2 µM 18% | [11]; at 3.7 µM 39% | [13]; at 1.2 µM 47% | [13]; at 3.7 µM 60% | [13]; at 11.0 µM 58% | [13]; at 33.0 µM 61% | [14]; [16] 45% | [15]; at 1.2 µM 20% | [15]; at 3.7 µM 24% | [15]; at 11.0 µM 59%

Cc1ccc2nc(-c3cccc([N+](=O)[O-])c3)oc(=O)c2c1
inactive: [1]; at 1.2 µM 3% | [1]; at 3.7 µM 6% | [1]; at 11.0 µM 1% | [1]; at 33.0 µM -4% | [1]; at 100.0 µM -10% | [2]; at 1.2 µM -7% | [2]; at 3.7 µM -3% | [2]; at 11.0 µM -6% | [2]; at 33.0 µM -15% | [2]; at 100.0 µM -20% | [3]; at 1.2 µM -12% | [3]; at 3.7 µM 12% | [3]; at 11.0 µM 18% | [3]; at 33.0 µM 15% | [3]; at 100.0 µM 27% | [4]; at 1.2 µM -29% | [4]; at 3.7 µM -25% | [4]; at 11.0 µM -25% | [4]; at 33.0 µM -26% | [4]; at 100.0 µM -18% | [5]; at 1.2 µM -21% | [5]; at 3.7 µM -19% | [5]; [16] 31% | [5]; at 11.0 µM -34% | [5]; at 33.0 µM -31% | [5]; [17] 62% | [5]; at 50.0 µM 14.2% | [5]; at 100.0 µM -30% | [6]; at 1.2 µM -57% | [6]; at 3.7 µM -57%
